Sampled rows, rich in hits. Any-hit rate of the full collection: about 3.8%.
S2 tox: cell viability loss in ATXN counter-screen; S2 cells (HEK-293 line with an ATXN2-luciferase reporter) viability, CellTiter-Fluor protease fluorescence, 24 h; Potency, µM (top dose mostly 56.7 µM), actives largely listed as cytotoxic; hit rate 0.49% among 400,000; further: nearly all actives have a fitted effect of over 40% in size
HepG2 tox: kills HepG2 cells in TGF-b inhibitor counter-screen | hit rate 0.76% among 410,000 | HepG2 CAGA-GFP viability, ATP luminescence, 18 h | Potency, µM (doses to about 46.1 µM), for the others: at the top dose activity change, negative = cytotoxicity, actives largely listed as cytotoxic
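CellTiter-Glo luminescence gave cytotoxicity after 18 hours at 37 degrees C. The cells were HepG2 CAGA-GFP in 1% FBS DMEM, stimulated with 500 pg/mL TGF-beta after compound addition. %Activity was normalised to no-cell wells (complete cell-killing) and DMSO (no toxicity), and curves were fitted and classified.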
A549 tox: A549 cytotoxicity, counter-screen for Nrf2 inhibitors; A549 ARE-Fluc cells, CellTiter-Fluor viability, 18-24 h; Potency, µM (doses to about 46 µM), for inactives: top-dose activity change, negative = cytotoxicity, hits mostly inhibitors; hit rate 0.16% among 390,000; further: on the % scale 0 is the no-effect control and ±100 the full control effect
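A549 ARE_Fluc cells in 5% FBS OPTI-MEM were exposed to compounds in concentration-response for 18-24 h at 37 deg C. Viability was read by CellTiter-Fluor fluorescence (Ex 405/Em 525) after 30 min, before the luciferase read.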
ATXN2 expr inh: inhibitors of ATXN2 expression | HEK-293 ATXN2-luciferase reporter, luminescence, 24 h | Potency, µM (doses to about 57 µM), for the others: top-dose activity change, negative = inhibition, hits mostly inhibitors | hit rate 0.72% among 360,000; further: on the % scale 0 is the no-effect control and ±100 the full control effect; nearly all actives have a fitted effect of over 55% in size
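ATXN2-luciferase reporter cells (luciferase flanked by upstream and downstream ATXN2 gene portions) were treated 24 h at 37 °C with compounds at up to 57 uM. SteadyGlo luminescence gave expression; GF-AFC fluorescence gave viability.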
Nrf2 block: inhibitors of Nrf2 signaling | hit rate 2.1% among 360,000 | AID 504444 | Potency, µM (top dose mostly 46 µM), inactives show top-dose activity change, negative = inhibition, actives largely listed as inhibitors | A549 ARE-Fluc reporter, luciferase luminescence, 18-24 h; further: on the % scale 0 is the no-effect control and ±100 the full control effect; nearly all actives have a fitted effect of over 60% in size
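A549 ARE_Fluc cells, 5000/well, 5% FBS OPTI-MEM; compounds in dose-response, 18-24 h at 37 °C/5% CO2; CellTiter-Fluor viability read (Ex 405/Em 525), then BugLite luciferase luminescence = Nrf2 activity.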
TGFb SMAD3 inh: TGF-b pathway inhibition | HepG2 CAGA-GFP TGF-b/SMAD3 reporter, GFP fluorescence, 18 h; TGF-beta stimulated, 500 pg/mL final | Potency, µM (titrated, usually from 46.1 µM), for inactives: at the highest dose activity, negative = inhibition, actives largely listed as inhibitors | hit rate 1.2% among 410,000; further: on the % scale 0 is the no-effect control and ±100 the full control effect; nearly all actives have a fitted effect of over 65% in size
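TGF-beta reporter screen: HEPG2 CAGA-GFP, 1% FBS, 500 pg/mL TGF-beta final, 18 h; per-cell GFP summed per well; curves fitted and categorized by class.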
Starred values were filed as active, the others as inactive; i = inactive; ? = inconclusive; / = no result shown; [ ] = dose if it differs, or a comment. The call rests on the fitted dose curve; in most records, active means well fitted curve in the direction sought with a large enough effect; inconclusive means small, poorly fitted or top-dose-only effect, or another doubt; inactive means no such curve, though single readings can be large; an effect the other way counts as inactive or inconclusive. Potency means the concentration at half of the fitted maximal effect.

SMILES	S2 tox	HepG2 tox	A549 tox	ATXN2 expr inh	Nrf2 block	TGFb SMAD3 inh
CCCCCC(=O)Nc1ccc(C(=O)CN2C(=O)NC3(CCCCCC3)C2=O)cc1	i	-14%	-6%	-4%	-11%	-3%
O=[N+]([O-])c1cc(-c2nc(-c3ccccc3)no2)ccc1N1CCOCC1	i	-4%	0%	20%	23µM*	-1%
CNC(=O)c1ccc(Nc2nc(-c3ccccc3)nc3ccccc23)cc1	i	-46%	-24%	3%	23µM*	9%
O=C(c1ccco1)N1CCC(c2nc3ccccc3[nH]2)CC1	?	7%	-1%	5%	?	0%
CC(=O)c1ccc(NC(=O)CSc2ccc(-c3ccc(-n4cccn4)cc3)nn2)cc1	?	15%	-6%	44%	14%	3%
COc1ccc(Nc2nnc(SCC(=O)/C=C3/N(C)c4ccccc4C3(C)C)s2)cc1	?	-20%	?	?	23µM*	?
CCOC(=O)C1CCN(C(=O)c2ccc3c(=O)n4nc(Nc5cc(C)ccc5C)sc4nc3c2)CC1	i	-26%	-2%	-30%	-4%	13µM*
Cc1ccc(NC(=O)c2nc(S(=O)(=O)Cc3ccc(F)cc3)ncc2Cl)cc1C	/	7.1µM*	?	/	4%	5.6µM*
CN(C)CCCNc1nc2cc(-c3ccc4c(ccn4C)c3)sc2c(=O)n1C	i	-34%	/	11%	/	?
CCn1c([N+](=O)[O-])nc2c1c(=O)[nH]c(=O)n2C	/	-126%	?	/	-10%	10µM*
CC(C)c1ccc(C2/C(=C(/O)c3ccc(F)cc3)C(=O)C(=O)N2CCCN2CCOCC2)cc1 (centres undefined)	i	4%	11%	/	0%	2%
CCCC(=O)NC1CCc2cc(OC)c(OC)c(OC)c2-c2ccc(OC)c(=O)cc21 (centres undefined)	i	-25%	?	6%	?	?
O=C(CCCCn1c(=O)[nH]c2ccsc2c1=O)N1CCN(c2cccc(C(F)(F)F)c2)CC1	?	-49%	-8%	?	-9%[9.27 µM]	10µM*
O=C(O)c1cccnc1Nc1cccc(C(F)(F)F)c1	i	3%	-5%	14%	6%	10%
CSCCC(NC(=O)c1ccco1)C(=O)N1CCN(c2ccccc2O)CC1 (centres undefined)	?	-6%	-2%	/	-8%	-7%
Cc1ccc(NC(=O)COc2cccc(C)c2C)cc1S(=O)(=O)N1CCCCCC1	i	2%	-10%	-18%	26µM*	?
Cn1nc(C(C)(C)C)cc1C(=O)NNC(=O)c1ccc(C(F)(F)F)cc1	i	-26%	13%	/	21µM*	?
O=P(O)(O)C(O)(Cc1cccnc1)P(=O)(O)O	i	/	/	8%	/	/
O=C(COc1ccccc1Cl)Nc1cc(-c2ccccc2F)nn1-c1ccccc1	i	-5%	2%	6%	/	-11%
Cc1cc(C)cc(NS(=O)(=O)c2csc(C(N)=O)c2)c1	i	2%	1%	4%	?	16%
COc1cc(/C=C(\C#N)c2nc3ccc(C)cc3[nH]2)cc([N+](=O)[O-])c1O	18µM*	-3%	21µM*	37%	?	?
CN(CC(=O)Nc1ccc(Cl)cc1)C(=O)c1cccc(S(=O)(=O)N2CCN(Cc3ccccc3)CC2)c1	i	-29%	?	?	13µM*	0%
COc1cc(OC)c(OC)cc1CN1CCC(n2cc(C(=O)N3CCCCC3)nn2)CC1	i	/	/	/	/	/
Cc1ccc(NC(=O)COc2ccccc2C(N)=O)cc1S(=O)(=O)N1CCCCCC1	15µM*	-18%	?	?	5.2µM*	?
CCS(=O)(=O)Nc1cc(C(=O)N2CCC[C@H]2CO)c2c(c1)nc(-c1ccccc1)n2C	i	/	/	/	/	/
SMILES	S2 tox	HepG2 tox	A549 tox	ATXN2 expr inh	Nrf2 block	TGFb SMAD3 inh
CCS(=O)(=O)c1ncc(Cl)c(C(=O)Nc2ccccc2)n1	14µM*	18µM*	?	11µM*	?	10µM*
CN(C(=O)c1cccc(NC(=O)Cc2ccc(NC(=O)C3CCCN(C(=O)C4CC4)C3)cc2)c1)C1CCC1 (centres undefined)	i	0%	-3%	9%	-5%	6%
Cc1ccc2c(c1)[C@H]1[C@H](CO2)[C@H](c2ccccc2)[C@]2(C)C(=O)N(C)CC(=O)N12	i	-23%	-7%	-10%	21µM*	-6%
O=C(c1cccs1)N1CCc2c([nH]c3ccccc23)C1c1ccccn1 (centres undefined)	i	-22%	2%	-12%	-20%	-4%
CCOC(=O)[C@H](CCc1ccccc1)N[C@@H](C)C(=O)N1Cc2cc(OC)c(OC)cc2C[C@H]1C(=O)O	i	/	/	11%	/	/
Nc1ccn([C@@H]2O[C@H](CO)[C@@H](O)C2O)c(=O)n1 (some centres undefined)	i	-23%	-5%	?	?	3%
Cc1ccc(NC(/C=C/N(C)C)=C/C(=O)C(F)(F)F)c(C)c1	i	-3%	-3%	-28%	-21%	20µM*
Cc1oc(-c2cc(F)ccc2F)nc1CN1CCC(C(=O)N2CCOCC2)CC1	?	-2%	-7%	2%	9%	-13%
CSc1nccc(N2CCN(c3ccc(F)cc3)CC2)n1	i	-18%	-12%	-18%	?	?
O=C(N/N=C/c1cccc2ccccc12)c1ccncc1	i	10%	0%	/	0%	25%
Cc1ccc(NC(=O)Cn2c(=O)n(Cc3ccccc3)c(=O)c3sc4ccccc4c32)cc1	/	3%	0%	/	14%	-1%
Nc1nnc2c(n1)[nH]c1ccccc12	i	-2%	-8%	-1%	24%	-6%
O=C(CSc1nc(=O)[nH]c2c1CCCC2)NCc1ccc(Cl)cc1	/	-16%	-9%	/	/	18%
O=C(Nc1ccc(F)cc1)c1cc(S(=O)(=O)N2CCOCC2)cs1	i	-35%	-7%	-19%	-2%	-19%
